Measurements reported in publication PMC4336329 (PLoS ONE, 2015).
The campaign covered roughly 310,000 compounds. About 14,000 (4.5%) showed an effect of 50% or more. Effects have a minus sign here. This is one part of a sample in which strong results are shown more often than they occur.

target: human ether-à-go-go-related gene (hERG) potassium channel (human, UniProt Q12809); test: primary screen, population patch clamp on CHO cells stably expressing hERG; higher = less effect of the substance
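Also: peak tail current of the secondary pulse compared with the same well before compound.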

Chain of human ether-à-go-go-related gene (hERG) potassium channel (Q12809 whole entry, looked up): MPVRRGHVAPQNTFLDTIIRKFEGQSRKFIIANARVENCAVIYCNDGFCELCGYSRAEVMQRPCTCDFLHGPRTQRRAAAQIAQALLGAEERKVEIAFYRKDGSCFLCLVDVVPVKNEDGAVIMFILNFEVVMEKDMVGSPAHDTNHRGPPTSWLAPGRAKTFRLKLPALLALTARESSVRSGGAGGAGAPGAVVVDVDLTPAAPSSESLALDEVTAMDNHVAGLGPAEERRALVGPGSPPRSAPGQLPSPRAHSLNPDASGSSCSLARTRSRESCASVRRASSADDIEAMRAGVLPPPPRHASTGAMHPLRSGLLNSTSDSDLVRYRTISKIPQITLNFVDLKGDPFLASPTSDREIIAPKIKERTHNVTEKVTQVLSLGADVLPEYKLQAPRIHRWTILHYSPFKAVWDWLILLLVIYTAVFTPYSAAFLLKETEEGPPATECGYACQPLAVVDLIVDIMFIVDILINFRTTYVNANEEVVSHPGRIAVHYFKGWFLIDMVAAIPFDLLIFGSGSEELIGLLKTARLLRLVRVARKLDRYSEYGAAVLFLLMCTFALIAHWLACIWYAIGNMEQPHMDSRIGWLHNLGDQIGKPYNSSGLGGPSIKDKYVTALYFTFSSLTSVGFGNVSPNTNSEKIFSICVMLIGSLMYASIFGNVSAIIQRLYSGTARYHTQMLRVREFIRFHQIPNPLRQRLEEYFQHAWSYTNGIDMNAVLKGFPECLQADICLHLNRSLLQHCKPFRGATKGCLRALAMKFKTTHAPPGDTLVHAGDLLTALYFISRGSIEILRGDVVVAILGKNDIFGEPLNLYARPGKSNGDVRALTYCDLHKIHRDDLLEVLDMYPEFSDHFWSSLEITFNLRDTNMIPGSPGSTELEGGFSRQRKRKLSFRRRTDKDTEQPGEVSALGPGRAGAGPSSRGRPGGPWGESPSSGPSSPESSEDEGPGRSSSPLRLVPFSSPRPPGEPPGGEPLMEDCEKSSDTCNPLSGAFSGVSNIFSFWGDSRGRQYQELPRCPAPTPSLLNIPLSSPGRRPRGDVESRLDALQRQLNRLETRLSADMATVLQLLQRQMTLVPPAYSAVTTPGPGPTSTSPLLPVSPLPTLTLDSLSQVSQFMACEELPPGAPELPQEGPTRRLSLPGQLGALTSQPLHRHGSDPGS

SMILES	hERG current change (%, negative = inhibition) at 10uM
COC(=O)NCC(c1ccco1)N1CCN(c2ccc(F)cc2)CC1 (stereo not shown)	-1.75%
CC(=O)N(Cc1cc(=O)[nH]c2ccccc12)c1cccc(C)c1	-8.96%
Cn1c(COc2ccc(F)cc2)nc2ccccc21	-0.759%
COc1cc(C2C(C#N)=C(N)Oc3cc(N(C)C)ccc32)cc2c1OCO2 (stereo not shown)	-6.32%
Clc1ccc(CSc2nnc(-c3ccncc3)o2)cc1	-11.5%
FC(F)Oc1ccc(NC(=S)NCC2COc3ccccc3O2)cc1 (stereo not shown)	-5.83%
CCCCn1c(C)c(C(=O)OCC)c2c(CN3CCOCC3)c(O)ccc21	-55.9%
COC(=O)CCC(=O)OC1(C)C(=O)C2=CN(C3CC3)C(c3ccc(OC)cc3)=CC2=C(Br)C1=O (stereo not shown)	14.4%
CCc1ccc(-n2c(SCc3cc(=O)n4cc(Br)ccc4n3)nc3[nH]ncc3c2=O)cc1	-51%
CCCCC(c1nnnn1C(C)C)N1CCN(C(=O)c2ccco2)CC1.Cl (stereo not shown)	-18.9%
CCN1CCN(c2nc(Nc3ccccc3)nc(N)c2[N+](=O)[O-])CC1	-63%
CN(C)CCCN=Cc1c(O)n(CCc2ccccc2)c(=O)[nH]c1=O	-0.99%
Cc1cccc(CN2C(=O)[C@H]3Cc4c([nH]c5ccccc45)C(C)(C)N3C2=O)c1	-1.56%
Cc1cc(=O)c(C(=O)O)nn1-c1cccc(C(F)(F)F)c1	-74.6%
CC(C)N(CCCNC(=O)Cn1ncc2c([nH]c3ccccc32)c1=O)Cc1ccccc1	-48.1%
O=C(Nc1ccc(Oc2cccnc2)nc1)c1ccc(C(F)(F)F)cc1	-30%
Cc1ccc(S(=O)(=O)NCC(=O)N(CC2CCCO2)C(C(=O)NC2CCCC2)C(C)C)cc1 (stereo not shown)	-1.47%
COc1ccc(C(=O)N2CCN(C(=O)c3ccc(-c4ccccc4)cc3)CC2)cc1OC	-43.6%
Nc1c(C(=O)NCCc2ccccc2)c2nc3ccccc3nc2n1CCN1CCOCC1	-3.49%
O=C(c1cccc(Cl)c1)N1CCC(c2nc3ccccc3[nH]2)CC1	-38.2%
CC(C)Cn1c(SCC(=O)N2CCN(S(=O)(=O)c3ccccc3)CC2)nc2ccccc21	0.539%
COc1cccc(CNCc2ccc(OC)cc2OC)c1.O=C(O)C(=O)O	-14.1%
S=C(Nc1ccc2cn[nH]c2c1)Nc1ccccc1Cl	-4.68%
CCCCn1c(N)c(NCc2ccccc2OC)c(=O)[nH]c1=O	12.2%

SMILES	hERG current change (%, negative = inhibition) at 10uM
CCN(CC)P(=O)(c1n(CC)cc[n+]1CC)N(CC)CC.[I-]	15.1%
COc1ccc2[nH]c(=O)c(CN(CCN(C)C)C(=O)NCc3ccccc3)cc2c1	9.31%
CCn1cc(-c2nnnn2-c2ccc(Cl)cc2)c(=O)c2ccccc21	-58.8%
COC(=O)C[C@H]1c2cc(C(F)(F)F)ccc2S(=O)(=O)N1c1ccc(N(C)C)cc1	-20.9%
O=C(N/N=C/c1cccnc1)c1ccc(Cn2cc([N+](=O)[O-])cn2)o1	-8.7%
CC1(C)CC(=O)C2=C(C1)OC(/N=C/N1CCOCC1)=C(C#N)C2c1ccccc1 (stereo not shown)	-11%
O=C(CCN1C(=O)/C(=C/c2ccc(Cl)cc2)SC1=S)NCCCn1ccnc1	-23.4%
O=C(NCc1ccccc1)C(C(=O)c1ccc(F)cc1)n1ccccc1=O (stereo not shown)	-0.0984%
CCCCC(=O)Nc1ccc(C(=O)N2CCCC(C(=O)OCC)C2)cc1 (stereo not shown)	7.66%
O=C(CN1CCCN(S(=O)(=O)c2ccc(F)cc2)CC1)Nc1ccccc1Br	-49.1%
CC(C)(C)C(=O)N1CCN(c2ccnc3cc(Cl)ccc23)CC1	-73.9%
COCCN1C(=O)N[C@@H](c2ccccc2)[C@@H](C(=O)OC)[C@H]1C	2.28%
C[C@@H]1NC(=O)c2cc([N+](=O)[O-])cc(I)c2NCC[C@@H](C(N)=O)NC(=O)[C@H](CC(N)=O)NC1=O	11.2%
Cc1cccc(NC(=O)CCCCCN2C(=O)[C@@H]3Cc4ccccc4CN3C2=O)c1	-21.7%
COc1cc([N+](=O)[O-])ccc1NC(=O)CN1CCOCC1	9.44%
CN(CCCCCCCCC(=O)/C=N/O)Cc1ccccc1.Cl	-58.4%
CCCCCCCOC(=O)C1=C(C)Nc2ncnn2C1c1cccs1 (stereo not shown)	-0.122%
Cc1cc(C=O)c(C)n1-c1ccc(Oc2ccc([N+](=O)[O-])cn2)cc1	-56.7%
CCOC(=O)CC1(c2ccc(OC)c(OC)c2)C(=O)c2ccccc2C1=O	-1.97%
COc1ccc(CCN(C)C(=S)Nc2ccc(SC(F)F)cc2)cc1OC	-74.7%
COc1ccc(-c2nc3ccc(N4CCN(C)CC4)cc3c(=O)[nH]2)cc1	8.45%
CC(C)(C)n1cnc2cc(NCc3ccccc3O)ccc21	-10.1%
COc1ccc(-n2ccnc2CN2CCCC(CO)(Cc3cccc(OC)c3)C2)cc1 (stereo not shown)	-24.2%
NC(=O)CC1NC(=O)c2cc([N+](=O)[O-])cc(I)c2OCCC(C(N)=O)NC(=O)[C@@H]2CCCN2C1=O (stereo partly shown)	6.79%

SMILES	hERG current change (%, negative = inhibition) at 10uM
COc1ccc(Cl)cc1C(=O)Nc1ccncc1	-26.2%
COc1ccc(/C=C(\NC(=O)c2ccco2)C(=O)NCc2ccco2)cc1	8.89%
COc1ccc(-c2c3c(=O)n(C)c(=O)n(C)c3cn2Cc2cccnc2)cc1	4.55%
COc1cc(NC(=O)Cn2cnc(S(=O)(=O)N3CCC(C)CC3)c2)cc(OC)c1OC	20.6%
COc1ccc(CC(C)N2CCN(c3cccc(C(F)(F)F)c3)CC2)cc1OC (stereo not shown)	-65.9%
Cc1nnc(SCc2nnc(-c3ccccc3Br)o2)n1-c1ccccc1	-14.6%
Cc1ccc(-n2cc3c(=O)n(C)c(=O)n(C)c3c2)cc1C	-6.21%
Cc1cccc(NS(=O)(=O)c2cccc(C(=O)NCC3(N4CCCCC4)CCCCC3)c2)c1	-89.9%
COc1cccc(CNCCO)c1OCc1ccccc1.Cl	-1.31%
CCOCCn1c(SCc2ccc(F)cc2)nc2c1c(=O)[nH]c(=O)n2C	-19.5%
CCOC(=O)c1cc(C(=O)n2cc(Cl)cn2)nn1C	10.6%
COC(=O)C1=CO[C@@H](C)[C@H]2CN3CCc4c([nH]c5ccccc45)[C@@H]3C[C@H]12.Cl	-20.2%
CC(C)n1c(N2CCN(S(=O)(=O)c3cccc([N+](=O)[O-])c3)CC2)nc2ccccc21	-71%
O=C(NCCCN1CCCC1=O)C1CCN(S(=O)(=O)c2c(Cl)cccc2Cl)CC1	-0.379%
Cc1cccc(NC(=O)N2CCN(Cc3ccccc3)CC2)c1	8.14%
Cc1nc2ccccc2n1Cc1ccc(Cl)cc1	-2.56%
O=C(/C=C/c1cccc([N+](=O)[O-])c1)N1CCOCC1	-3.86%
Cn1nc(C(=O)OCC(=O)NCCc2ccccc2)c2ccccc2c1=O	2.9%
N#C/C(=C\c1cccc([N+](=O)[O-])c1)C(=O)Nc1cccnc1	21.3%
O=C(Cc1ccc([N+](=O)[O-])cc1)N1CCN=C1SCc1ccccc1	-7.33%
O=C(NCc1ccccn1)c1cccc(S(=O)(=O)Nc2ccccc2Cl)c1	-2.4%
Cc1ccc(NC(=O)[C@H](NC(=O)[C@@H]2Cc3ccccc3CN2)c2ccccc2)c(C)c1	-60.7%
O=C(c1ccc(F)cc1)C1CCN(Cc2ccc(F)cc2)CC1	-47.7%
COc1ccc(C(=O)NC2CCN(C(=S)Nc3cccc(C)c3C)CC2)cc1	0.204%

SMILES	hERG current change (%, negative = inhibition) at 10uM
O=C(CSCc1cccc(CSCC(=O)Nc2ccccc2)n1)Nc1ccccc1	-67%
Cc1cccn2c(=O)c3cc(C(=O)NCC4CCCO4)c(=N)n(CC4CCCO4)c3nc12 (stereo not shown)	-81.9%
O=C(c1ccc2c(c1)OCO2)C1CCCN(CC2CCCCC2)C1 (stereo not shown)	-71.8%
COc1ccc(NC(=S)NC(NC(=O)CF)C(Cl)(Cl)Cl)cc1[N+](=O)[O-] (stereo not shown)	15%
FC(F)(F)c1cccc(-c2nnc3ccc(C(F)(F)F)cn23)c1	-65.2%
Cn1nc(C(=O)Nc2nc3ccccc3[nH]2)c2ccccc2c1=O	-47.1%
O=C(NNC(=S)NC(=O)c1ccccc1[N+](=O)[O-])c1ccccc1[N+](=O)[O-]	15.1%
CC1CCCN(S(=O)(=O)c2ccc3c(c2)c(=O)nc2ccc(Cl)cn23)C1 (stereo not shown)	-10.5%
O=C(CSc1nnc(CN2CCOCC2)n1-c1ccccc1)Nc1ccc(Cl)cc1	-32.5%
CCOC(=O)NC1(C(F)(F)F)N=C(c2ccccc2)NC1=O (stereo not shown)	4.77%
CCCCNC(=O)[C@H](Cc1c[nH]c2ccccc12)NC(=O)c1ccccc1Cl	-8.26%
CCOc1ccc(OCCC(=O)OC(C)C(=O)Nc2ccc(C(C)=O)cc2)cc1 (stereo not shown)	8.72%
CCOc1ccc(N(CC(=O)NCc2ccccc2)S(=O)(=O)c2ccc(C)cc2)cc1	4.04%
O=C(COC(=O)C1CCN(S(=O)(=O)c2cccs2)CC1)NCc1ccccc1	-23.6%
CN(C(=O)COC(=O)CSc1cc(Cl)ccc1Cl)c1c(N)n(Cc2ccccc2)c(=O)[nH]c1=O	-0.021%
CCn1cc(C(=O)N2CCc3ccccc3C2)c(=O)c2cc(S(=O)(=O)N3CCCCC3)ccc21	-40.7%
COc1ccc(C(O)P(=O)(OCc2ccccc2)c2ccc(N(C)C)cc2)cc1 (stereo not shown)	15.4%
COc1cc(/C=C/C(=O)OCC(=O)Nc2ccc(C)cc2[N+](=O)[O-])ccc1O	-20.5%
COc1ccc(C(=O)CN2C(=O)c3ccccc3C2=O)cc1	7.16%
CCc1ccc(Nc2n[n+](-c3ccccc3)c(/C=C/c3ccccc3)s2)cc1.[Cl-]	-69%
Cn1c(=O)[nH]c(=O)c2c1nc(Br)n2CC(O)COc1ccccc1 (stereo not shown)	-0.394%
CCC(C(=O)NCc1ccc(C)cc1)c1ccccc1 (stereo not shown)	-1.35%
